Out of some 68,000 compounds screened, about 60 (0.09%) were called active. Only a sample is shown. Values without a mark were called inactive. The call rests on the fitted dose curve; in most records, active means well fitted curve in the direction sought with a large enough effect; inconclusive means small, poorly fitted or top-dose-only effect; inactive means flat fitted curve, though single readings scatter.
test: qHTS Assay for Epigenetic Modulators; details: mouse C127i GFP locus derepression, cytometry, 30 h; series mostly up to 46.1 µM; GFP derepression (activation): at the top concentration; further: % of control where 0% means no effect
Excerpt: NIH Molecular Libraries Screening Centers Network [MLSCN] NIH Chemical Genomics Center [NCGC] MLSCN Grant: 1 X01 MH079860-01 Assay Provider: Elisabeth D. Martinez, University of Texas SW Medical Center NCGC Assay Overview: The Locus Derepression assay detects the derepression of a GFP reporter that is stably integrated in a region of the genome of murine c127i mammary cells that is presumably silenced. GFP transcription in this construct is controlled by a CMV promoter, which normally is strong and constitutively active. However, this line was selected for lack of constitutive expression of the GFP protein. GFP production can be induced by incubating the cells with histone deacetylase or DNA methyltransferase inhibitors. Compounds that cause derepression of the locus to express GFP are identified by enumerating GFP positive cells using a laser-scanning microplate cytometer. For further details of this screen and follow-up characterization, see R.L. Johnson, W. Huang, A. Jadhav, C.P. Austin, J. Inglese, E.D. Martinez, A Quantitative High-Throughput Screen Identifies Potential Epigenetic Modulators of Gene Expression, Analytical Biochemistry (2008) 375(2):237-48.
NCGC Assay Protocol Summary: Two hundred and fifty cells in 5 uL per well were dispensed into black, clear-bottom 1536-well plates. Twenty-three nL compound was transferred to the assay plate and cells were incubated 30 hours at 37 C. Medium was removed, cells were washed two times with PBS, and GFP-positive cells were enumerated as fluorescent objects between the sizes of 20 to 120 um width and depth using an Acumen Explorer. Keywords: NIH Roadmap, MLSCN, MLI, MLSMR, qHTS, NCGC, qHTS, HDAC, DNMT, HAT, DNA methyltransferases, histone acetyl transferases, histone deacetylases

For COc1ccc(C(=O)N2CCC3(CCCN(C(c4ccccc4)c4ccccc4)C3)CC2)cc1, which GFP derepression (activation) is on record?
Its GFP derepression (activation) is -2.3% [at 9.22 µM].

With COc1ccc(-c2cc(C(F)(F)F)n3nc(C(=O)N4CCOCC4)c(Cl)c3n2)cc1 as the molecule, how does the “GFP derepression (activation)” value read?
Its value is 0% (inactive).

For O=C(CS(=O)(=O)c1cn(Cc2cccc(F)c2)c2ccccc12)N1CCCCC1, which “GFP derepression (activation)” value is on record?
The value was 2.3% (inactive).

For O=C(O)c1ccc(COc2c(F)c(F)cc(F)c2F)o1, which “GFP derepression (activation)” value is on record?
The value was -2.7% (inactive).

With Cc1ccc(Oc2nc3ccccc3n3c(C)nnc23)cc1 as the molecule, how does the “GFP derepression (activation)” value read?
The value was 0.5% (inactive).

For CCC(c1nnnn1C1CCCC1)N1CCN(C(=O)c2ccco2)CC1 (configuration not stated), which “GFP derepression (activation)” value is on record?
The value was -2.3% (inactive).

Which “GFP derepression (activation)” value does the source give for O=C(COc1ccc(F)cc1)N(CC1=CCS(=O)(=O)C1)c1ccccc1 here?
The value was -2.7% (inactive).

Which “GFP derepression (activation)” value does the source give for Cc1ccc(S(=O)(=O)N2CCC(C(=O)N[C@@H](C)C(=O)NCCc3ccccc3)CC2)cc1 here?
Its value is 0.4% (inactive).

Which “GFP derepression (activation)” value does the source give for O=C(N1CCOCC1)N1CCOCC1 here?
Its value is 0.3% (inactive).

For CC(C)Cc1nc(N2CCOCC2)c(C#N)c2c1CCC2, which “GFP derepression (activation)” value is on record?
Its value is -2.2% [at 20.6 µM] (inactive).

With CCCCCCCCCCCC(=O)O[C@H](CC(=O)O)C[N+](C)(C)C as the molecule, how does the “GFP derepression (activation)” value read?
The value was 1.4% (inactive).

Which GFP derepression (activation) does the source give for Cc1noc(C)c1-c1nc(Nc2ccccc2)c2ccccc2n1 here?
The GFP derepression (activation) was -2.9% [at 9.22 µM].

With O=C(O)c1nn(-c2ccc(Cl)cc2)c2c1C(=O)c1ccccc1C2=O as the molecule, how does the GFP derepression (activation) read?
The GFP derepression (activation) was 4.5% [at 9.22 µM].

With Fc1ccccc1OCCCCn1cncn1 as the molecule, how does the “GFP derepression (activation)” value read?
The value was 0% (inactive).

Which “GFP derepression (activation)” value does the source give for O=[n+]1c2c(n([O-])c3cc(Br)ccc31)CCC2 here?
The value was 5.1% (inactive).

With COC(=O)[C@H]1[C@H]2C[C@H]3c4[nH]c5ccccc5c4CCN3C[C@@H]2CC[C@@H]1O as the molecule, how does the GFP derepression (activation) read?
Its GFP derepression (activation) is “inactive”.

With CCOC(=O)c1cc2occc2n1CC(=O)N1CCN(C(=O)c2ccco2)CC1 as the molecule, how does the “GFP derepression (activation)” value read?
Its value is 2.3% (inactive).

For Cc1cc2c(cc1C)NC1=C(N2)O[C@H](c2c[nH]c3ccc(COc4ccccc4)cc23)C1=O, which GFP derepression (activation) is on record?
The GFP derepression (activation) was 2.2% [at 9.22 µM].

For NC(=NC(=O)c1ccccc1)C1=C(O)CCC1=O, which “GFP derepression (activation)” value is on record?
Its value is -3.4% (inactive).

Which “GFP derepression (activation)” value does the source give for COc1ccc(-n2c(SC)nc(O)cc2=O)cc1 here?
Its value is 0% (inactive).

With O=C(CSc1ncccn1)NC(=O)NCc1ccccc1 as the molecule, how does the “GFP derepression (activation)” value read?
Its value is -1.4% (inactive).

For NCCCNCCCCN(CCCN)/[N+]([O-])=N/O, which “GFP derepression (activation)” value is on record?
Its value is -1.4% (inactive).

Which GFP derepression (activation) does the source give for Cn1cccc1C(=O)N1CCC[C@@]2(CCN(Cc3nccs3)C2)C1 here?
The GFP derepression (activation) was 4.6% [at 9.22 µM].

With COCCn1c(=O)c(-c2ccccc2)nc2cnc(N3CCOCC3)nc21 as the molecule, how does the GFP derepression (activation) read?
The GFP derepression (activation) was -2.7% [at 9.22 µM].

For Cn1c(=NC(=O)CSCC(=O)N2CCOCC2)sc2ccccc21, which “GFP derepression (activation)” value is on record?
The value was 0.2% (inactive).

With Cc1ccc2[nH]c(=O)c(COC(=O)c3ccccn3)cc2c1 as the molecule, how does the “GFP derepression (activation)” value read?
Its value is 0% (inactive).

For CCOC(=O)c1[nH]c2ccc(C)cc2c1N=C(C)N(C)C, which “GFP derepression (activation)” value is on record?
Its value is 3% (inactive).

Which “GFP derepression (activation)” value does the source give for Cc1cc(C(=O)CC#N)c(C)n1CC(F)(F)F here?
Its value is 1.2% (inactive).

For Cc1ccc(NC(=O)c2cccc(N(C)C)c2)cc1NC(=O)c1ccc(O)cc1, which “GFP derepression (activation)” value is on record?
Its value is -0.4% (inactive).

With CCON=C1C(C)(C)C(C)(C)C(C)(C)C1(C)C as the molecule, how does the GFP derepression (activation) read?
The GFP derepression (activation) was 6.6% [at 9.22 µM].

Which “GFP derepression (activation)” value does the source give for Cc1ccc(S(=O)(=O)N(C)CC(=O)N2CCc3ccccc32)cc1 here?
Its value is 2.4% (inactive).

With COc1cccc(-c2cc(NCCc3c[nH]c4ccc(OC)cc34)ncn2)c1 as the molecule, how does the GFP derepression (activation) read?
Its GFP derepression (activation) is 5.1% [at 9.22 µM].

For CC(C)c1ccc2c(c1)c(SC(C)(C)C)c(CC(C)(C)C(=O)O)n2Cc1ccc(Cl)cc1, which GFP derepression (activation) is on record?
Its GFP derepression (activation) is “inactive”.

For C#CCCCCCCCCCCCCCCCC(=O)O, which “GFP derepression (activation)” value is on record?
Its value is 2.4% (inactive).

Which GFP derepression (activation) does the source give for N#CCCn1c(=O)c(-c2cc(F)cc(F)c2)nc2cnc(Oc3ccccc3)nc21 here?
The GFP derepression (activation) was -4.9% [at 9.22 µM].

With CCOc1cccc(NC(=O)CC#N)c1 as the molecule, how does the “GFP derepression (activation)” value read?
Its value is 3.4% (inactive).

With O=C1c2ccccc2C(Nc2ccc3c(c2)OCCO3)N1Cc1ccco1 (configuration not stated) as the molecule, how does the “GFP derepression (activation)” value read?
The value was -3.4% (inactive).

Which “GFP derepression (activation)” value does the source give for CCNCCCNCCCNCCCNCC here?
Its value is -0.4% (inactive).

Which “GFP derepression (activation)” value does the source give for N#CC1=C(SCc2ccccc2)NC(=O)C(C#N)C12CCCC2 (configuration not stated) here?
Its value is 3.3% (inactive).

Which GFP derepression (activation) does the source give for O=C(c1cccc(F)c1)N1CCC2(CC1)CCN(c1ccccc1)CC2 here?
Its GFP derepression (activation) is -1.6% [at 9.22 µM].

Which “GFP derepression (activation)” value does the source give for COc1ccc(OCC(=O)OCC(=O)Nc2ccc(S(=O)(=O)N3CCCCC3)cc2)cc1 here?
The value was 4.8% (inactive).

With O=S(=O)(O)c1ccc(O)c2ncccc12.O=S(=O)(O)c1ccc(O)c2ncccc12.[Zn] as the molecule, how does the GFP derepression (activation) read?
Its GFP derepression (activation) is 2.3% [at 9.22 µM].

With Cc1cccc(CNc2ccnc(-c3cccnc3)n2)c1 as the molecule, how does the GFP derepression (activation) read?
The GFP derepression (activation) was 0% [at 9.22 µM].

For N#CCCN1CCN(S(=O)(=O)c2ccc(S(=O)(=O)NC3CCCCC3)cc2)CC1, which “GFP derepression (activation)” value is on record?
Its value is -2.3% (inactive).

Which “GFP derepression (activation)” value does the source give for Cc1ccc(-c2nn(CC(C)(C)C)c3ncnc(N)c23)cc1 here?
The value was 3.8% (inactive).

Which “GFP derepression (activation)” value does the source give for CCn1c(Cc2ccccc2)nnc1SCC(=O)Nc1ccccc1 here?
The value was -1.7% (inactive).

Which “GFP derepression (activation)” value does the source give for CCc1c(C)[nH]c(=S)c(C#N)c1C here?
Its value is -0.6% (inactive).

For COc1ccc(C)cc1NC(=O)CSc1nc(SC)ns1, which “GFP derepression (activation)” value is on record?
Its value is 6.4% (inactive).

Which “GFP derepression (activation)” value does the source give for CN(C)c1cc[n+](Cc2ccccc2)cc1 here?
Its value is 2.3% (inactive).

Which “GFP derepression (activation)” value does the source give for Nc1nnc(C2CCCC2)s1 here?
The value was 0% (inactive).

For CN(c1nc2ccccc2n2c(-c3ccco3)nnc12)S(=O)(=O)c1ccccc1, which “GFP derepression (activation)” value is on record?
Its value is -2.6% (inactive).

Which “GFP derepression (activation)” value does the source give for CN1CCN(CC(O)COCc2ccc3c(c2)OCO3)CC1 (configuration not stated) here?
The value was -0.1% (inactive).
